These results are taken from ChEMBL document CHEMBL3988442, “University of Dundee, Small-Polar-MMV Screening Library” (2021).

What all share (set-up): scale not given: direction of the effect not stated beside the values
Experiment [1] addresses Protein translocase subunit SecA (Escherichia coli (strain K12)) (UniProt P10408). In words: Assay to Identify E. coli SecA ATPase Inhibitors. The experiment is classed as functional. Particulars: 30 µM.
For experiment [2], the target named is T1, Ubiquitin-activating enzyme e1, putative (Leishmania donovani (strain BPK282A1)) (UniProt E9BSI1).
T1 sequence (whole entry): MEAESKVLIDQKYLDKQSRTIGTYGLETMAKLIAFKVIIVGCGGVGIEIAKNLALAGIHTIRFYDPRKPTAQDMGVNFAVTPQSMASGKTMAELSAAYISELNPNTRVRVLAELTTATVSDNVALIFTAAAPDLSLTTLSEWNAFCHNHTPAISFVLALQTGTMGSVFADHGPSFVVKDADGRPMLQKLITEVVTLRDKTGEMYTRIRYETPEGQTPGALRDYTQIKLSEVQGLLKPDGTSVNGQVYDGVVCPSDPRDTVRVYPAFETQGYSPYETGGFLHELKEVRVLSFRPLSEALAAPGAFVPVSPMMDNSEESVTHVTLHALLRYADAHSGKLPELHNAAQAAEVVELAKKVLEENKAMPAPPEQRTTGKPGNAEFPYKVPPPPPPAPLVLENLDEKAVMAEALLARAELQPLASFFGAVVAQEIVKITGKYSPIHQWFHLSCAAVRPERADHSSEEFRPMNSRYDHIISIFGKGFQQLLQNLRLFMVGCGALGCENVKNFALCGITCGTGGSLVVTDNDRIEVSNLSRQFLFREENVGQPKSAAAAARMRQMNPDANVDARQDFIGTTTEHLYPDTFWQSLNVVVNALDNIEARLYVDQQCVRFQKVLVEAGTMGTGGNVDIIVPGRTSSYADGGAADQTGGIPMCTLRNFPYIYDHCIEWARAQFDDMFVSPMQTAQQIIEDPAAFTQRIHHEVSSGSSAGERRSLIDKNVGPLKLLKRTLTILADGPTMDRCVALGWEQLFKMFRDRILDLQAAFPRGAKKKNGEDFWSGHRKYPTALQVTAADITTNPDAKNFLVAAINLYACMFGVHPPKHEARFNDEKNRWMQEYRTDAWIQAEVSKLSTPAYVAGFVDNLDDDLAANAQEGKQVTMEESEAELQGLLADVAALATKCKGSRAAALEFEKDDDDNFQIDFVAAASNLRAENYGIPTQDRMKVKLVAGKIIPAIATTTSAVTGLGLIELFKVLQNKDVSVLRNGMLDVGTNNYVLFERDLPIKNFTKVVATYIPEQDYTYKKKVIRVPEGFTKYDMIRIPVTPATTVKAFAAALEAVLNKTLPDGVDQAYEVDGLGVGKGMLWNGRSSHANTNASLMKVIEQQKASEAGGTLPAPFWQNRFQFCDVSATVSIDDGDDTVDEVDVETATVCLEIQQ
As to the kind of experiment: Leishmania donovani Ubiquitin Activating Enzyme (LdE1). The class given is functional. Conditions: 30 µM.

In experiment [3] the target is Sialic acid-binding Ig-like lectin 9 (Homo sapiens) (UniProt Q9Y336). As to the kind of experiment: Hs-Siglec9 ALPHAscreen SOP 20170721. Particulars: 10 µM.
Sialic acid-binding Ig-like lectin 9 (Homo sapiens), sequence (Q9Y336 whole entry): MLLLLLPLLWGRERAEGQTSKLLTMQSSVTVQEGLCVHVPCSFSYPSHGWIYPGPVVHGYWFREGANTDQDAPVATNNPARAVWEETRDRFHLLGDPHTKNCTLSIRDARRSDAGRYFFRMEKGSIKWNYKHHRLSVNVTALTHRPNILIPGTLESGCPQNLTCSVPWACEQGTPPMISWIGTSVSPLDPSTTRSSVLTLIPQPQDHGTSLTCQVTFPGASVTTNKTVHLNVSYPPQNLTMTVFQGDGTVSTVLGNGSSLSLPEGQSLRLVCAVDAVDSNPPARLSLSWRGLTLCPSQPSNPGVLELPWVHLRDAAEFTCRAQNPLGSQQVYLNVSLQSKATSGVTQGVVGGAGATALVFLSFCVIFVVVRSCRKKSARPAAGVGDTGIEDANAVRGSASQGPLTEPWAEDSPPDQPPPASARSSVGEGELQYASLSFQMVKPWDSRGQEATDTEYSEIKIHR
The next experiment deals with Trypanosoma cruzi. As to the kind of experiment: Trypanosoma cruzi phosphomannomutase and mannose-1-phosphate guanylyltransferase assay. The experiment is classed as functional. Particulars: 10 µM.
Experiment [4] concerns the target T2, Arginase-2, mitochondrial (Homo sapiens) (UniProt P78540).
T2 sequence (whole entry): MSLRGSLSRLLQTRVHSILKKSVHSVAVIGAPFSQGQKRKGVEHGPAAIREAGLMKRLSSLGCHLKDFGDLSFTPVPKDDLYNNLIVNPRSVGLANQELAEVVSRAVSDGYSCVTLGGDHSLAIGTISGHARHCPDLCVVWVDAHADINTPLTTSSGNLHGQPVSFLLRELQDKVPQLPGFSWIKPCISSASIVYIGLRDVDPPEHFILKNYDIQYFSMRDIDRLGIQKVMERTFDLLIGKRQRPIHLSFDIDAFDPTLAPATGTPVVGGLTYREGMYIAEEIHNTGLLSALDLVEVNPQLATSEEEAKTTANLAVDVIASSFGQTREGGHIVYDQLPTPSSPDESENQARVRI
In words: in vitro enzyme assay to detect the production of urea directly proportional to the activity of Arginase II. Also: in the data most compounds retested in dose-response had high values. The experiment is classed as functional. Conditions: 33.3 µM.

Experiment [5] concerns the target T3, Proteasome subunit beta (Trypanosoma cruzi) (UniProt O96673).
T3 sequence (whole entry): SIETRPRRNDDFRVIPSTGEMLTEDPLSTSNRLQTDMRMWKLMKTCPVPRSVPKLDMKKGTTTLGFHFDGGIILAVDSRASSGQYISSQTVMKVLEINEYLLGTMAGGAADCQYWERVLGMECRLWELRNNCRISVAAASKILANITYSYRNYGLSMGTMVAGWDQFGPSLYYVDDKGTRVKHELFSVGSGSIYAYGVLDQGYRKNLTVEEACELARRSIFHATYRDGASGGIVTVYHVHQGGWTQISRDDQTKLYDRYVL
As to the kind of experiment: Trypanosoma cruzi proteasome chymotrypsin-like activity (TcProtChymo) assay. Also: in the data most compounds retested in dose-response had high values. The experiment is classed as functional. Particulars: 9.37 µM.

The species named for another experiment is Homo sapiens. In words: To identify inhibition of the IFN signalling (Jak-Stat) pathway via expression of an eGFP reporter gene under the control of an IFN-stimulated response element (ISRE) containing MxA promoter. The class given is functional. Particulars: 30 µM.
The target of experiment [6] is T4, Tyrosyl-tRNA synthetase, putative (Trypanosoma cruzi (strain CL Brener)) (UniProt Q4DSP6).
T4 sequence (whole entry): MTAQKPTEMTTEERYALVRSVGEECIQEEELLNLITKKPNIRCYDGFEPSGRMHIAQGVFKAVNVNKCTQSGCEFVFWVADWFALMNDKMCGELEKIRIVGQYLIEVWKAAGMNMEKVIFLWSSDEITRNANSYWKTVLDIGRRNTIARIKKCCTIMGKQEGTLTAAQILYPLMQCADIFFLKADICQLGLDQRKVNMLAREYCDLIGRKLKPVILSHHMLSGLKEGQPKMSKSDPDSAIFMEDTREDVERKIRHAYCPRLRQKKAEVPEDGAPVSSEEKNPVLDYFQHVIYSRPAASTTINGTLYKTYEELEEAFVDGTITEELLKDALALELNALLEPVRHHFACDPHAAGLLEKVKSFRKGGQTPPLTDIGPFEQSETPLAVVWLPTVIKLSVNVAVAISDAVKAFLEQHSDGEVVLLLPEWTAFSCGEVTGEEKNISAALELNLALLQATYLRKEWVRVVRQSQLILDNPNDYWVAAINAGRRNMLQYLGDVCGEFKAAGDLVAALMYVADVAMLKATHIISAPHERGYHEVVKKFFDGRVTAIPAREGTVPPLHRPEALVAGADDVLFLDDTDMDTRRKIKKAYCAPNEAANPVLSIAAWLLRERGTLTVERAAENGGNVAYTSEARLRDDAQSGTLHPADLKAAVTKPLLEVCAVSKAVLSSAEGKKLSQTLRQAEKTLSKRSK
As to the kind of experiment: Trypanosoma cruzi tyrosyl tRNA synthetase (TcYRS) _High Tyrosine SOP. Also: in the data most compounds retested in dose-response had high values. The class given is functional. Conditions: 30 µM.

Experiment [7] concerns the target T4, Tyrosyl-tRNA synthetase, putative (Trypanosoma cruzi (strain CL Brener)). In words: Trypanosoma cruzi tyrosyl tRNA synthetase (TcYRS) SOP. The class given is functional. Particulars: 30 µM.
Experiment [8] has as its target Chromo domain-containing protein 1 (Saccharomyces cerevisiae (strain ATCC 204508 / S288c) (Baker's yeast)) (UniProt P32657). In words: ScCHD-1 Enzyme Inhibition Assay. Also: in the data most compounds retested in dose-response had high values. The class given is functional. Particulars: 30 µM.

For part of these data: Entries with a potency or affinity are not part of this list.

Chromo domain-containing protein 1 (Saccharomyces cerevisiae (strain ATCC 204508 / S288c) (Baker's yeast)), sequence (P32657 whole entry, the tested form may be a part): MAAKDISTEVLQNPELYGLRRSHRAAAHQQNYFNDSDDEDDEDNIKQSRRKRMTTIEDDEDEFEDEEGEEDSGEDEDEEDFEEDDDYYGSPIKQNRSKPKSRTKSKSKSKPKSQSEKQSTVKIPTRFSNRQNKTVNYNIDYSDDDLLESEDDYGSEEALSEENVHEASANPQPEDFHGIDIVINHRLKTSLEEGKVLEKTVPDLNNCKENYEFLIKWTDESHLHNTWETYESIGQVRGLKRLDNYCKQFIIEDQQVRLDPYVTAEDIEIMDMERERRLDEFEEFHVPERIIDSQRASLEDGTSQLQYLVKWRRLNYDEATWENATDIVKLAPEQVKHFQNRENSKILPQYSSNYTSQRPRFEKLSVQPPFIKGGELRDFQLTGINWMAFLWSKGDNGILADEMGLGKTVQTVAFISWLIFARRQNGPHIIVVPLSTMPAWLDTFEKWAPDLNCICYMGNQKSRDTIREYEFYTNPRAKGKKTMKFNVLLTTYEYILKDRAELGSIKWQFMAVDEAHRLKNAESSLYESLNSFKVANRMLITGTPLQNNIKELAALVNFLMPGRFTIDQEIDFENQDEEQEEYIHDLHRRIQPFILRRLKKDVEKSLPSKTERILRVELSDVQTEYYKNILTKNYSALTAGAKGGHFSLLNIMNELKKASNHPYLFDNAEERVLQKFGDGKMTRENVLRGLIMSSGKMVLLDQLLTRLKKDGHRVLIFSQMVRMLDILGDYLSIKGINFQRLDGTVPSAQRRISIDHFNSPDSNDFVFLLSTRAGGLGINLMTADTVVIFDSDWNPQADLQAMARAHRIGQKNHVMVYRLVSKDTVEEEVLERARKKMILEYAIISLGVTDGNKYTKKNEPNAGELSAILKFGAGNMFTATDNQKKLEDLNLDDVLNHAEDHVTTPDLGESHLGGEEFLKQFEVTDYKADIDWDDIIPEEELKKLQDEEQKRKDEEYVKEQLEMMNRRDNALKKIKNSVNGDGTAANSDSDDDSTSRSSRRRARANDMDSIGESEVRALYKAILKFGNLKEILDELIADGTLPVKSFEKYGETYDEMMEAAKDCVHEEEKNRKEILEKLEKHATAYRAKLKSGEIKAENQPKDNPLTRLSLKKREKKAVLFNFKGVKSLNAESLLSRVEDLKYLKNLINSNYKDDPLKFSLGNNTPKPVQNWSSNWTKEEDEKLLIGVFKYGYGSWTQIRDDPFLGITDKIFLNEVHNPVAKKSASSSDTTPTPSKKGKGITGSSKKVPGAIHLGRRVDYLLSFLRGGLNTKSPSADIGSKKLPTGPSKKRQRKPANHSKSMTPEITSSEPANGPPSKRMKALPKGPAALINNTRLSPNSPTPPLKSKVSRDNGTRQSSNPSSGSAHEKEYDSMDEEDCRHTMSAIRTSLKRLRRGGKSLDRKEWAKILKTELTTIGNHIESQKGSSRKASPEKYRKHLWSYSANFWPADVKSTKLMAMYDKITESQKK
Protein translocase subunit SecA (Escherichia coli (strain K12)), sequence (P10408 whole entry): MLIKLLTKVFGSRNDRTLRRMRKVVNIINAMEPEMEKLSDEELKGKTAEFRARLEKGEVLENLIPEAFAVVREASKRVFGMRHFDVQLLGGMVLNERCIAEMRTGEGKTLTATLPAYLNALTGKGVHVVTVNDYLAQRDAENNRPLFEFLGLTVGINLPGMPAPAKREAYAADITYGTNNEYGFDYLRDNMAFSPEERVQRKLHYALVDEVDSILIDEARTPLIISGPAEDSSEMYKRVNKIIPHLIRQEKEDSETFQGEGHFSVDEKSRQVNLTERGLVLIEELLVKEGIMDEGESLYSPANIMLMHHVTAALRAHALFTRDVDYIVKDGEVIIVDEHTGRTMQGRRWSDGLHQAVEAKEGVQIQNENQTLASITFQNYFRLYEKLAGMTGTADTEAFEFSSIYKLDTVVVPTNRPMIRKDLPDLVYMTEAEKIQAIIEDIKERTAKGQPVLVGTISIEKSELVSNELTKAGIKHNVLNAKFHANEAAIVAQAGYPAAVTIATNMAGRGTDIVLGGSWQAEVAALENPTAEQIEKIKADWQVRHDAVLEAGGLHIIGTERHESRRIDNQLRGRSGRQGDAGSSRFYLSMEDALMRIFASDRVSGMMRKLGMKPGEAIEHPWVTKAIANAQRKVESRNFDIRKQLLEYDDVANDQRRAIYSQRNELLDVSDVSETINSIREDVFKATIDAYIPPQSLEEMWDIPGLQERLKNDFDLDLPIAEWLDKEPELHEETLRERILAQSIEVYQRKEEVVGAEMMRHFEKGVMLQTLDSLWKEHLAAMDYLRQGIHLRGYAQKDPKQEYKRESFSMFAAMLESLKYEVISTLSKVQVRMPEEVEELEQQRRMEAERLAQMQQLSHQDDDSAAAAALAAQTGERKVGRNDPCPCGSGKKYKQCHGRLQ

In the case of `CC(C)N(C)CC(=O)N1CCCC(c2ccc(C(=O)O)cc2)C1` (stereo not given), the Percent Effect in experiment [1] was -7.71%; in experiment [2], 5.41%; in [3], 3.58%; in the experiment with Trypanosoma cruzi it was 8.44%; in experiment [4], -1.05%; in experiment [5] it was 1.71%. In addition, the Percent Effect was -11.9% in the experiment listed under Homo sapiens, 7.98% in experiment [6], 17.1% in [7] and -2.58% in experiment [8].
On to `Cc1cnn(CC2CCN(CC(O)COc3ccc(F)cc3)CC2)c1` (stereo not given), for which the Percent Effect is -5.77% in [1]; 2.6% in experiment [2]; -3.53% in experiment [3]; -1.87% in the experiment on Trypanosoma cruzi; -5.94% in [4]; 4.21% in [5]. For the same molecule, the Percent Effect in the experiment listed under Homo sapiens was 9.11%; in [6], 0.98%; in [7] it was 0%; in [8] it was -2.59%.
As to `O=C(NCCC1=CCCCC1)C1CCN(c2ccc3nncn3n2)CC1`, the Percent Effect in experiment [1] is -2.89%; in experiment [2], 10.8%; in experiment [3] it was -2.17%; in the experiment with Trypanosoma cruzi, -0.485%; in experiment [4], -2.45%; in [5], 11.1%. In addition, the Percent Effect in the experiment listed under Homo sapiens turned out to be 28.5%; in experiment [6], 4.79%; in experiment [7], 14.6%; in experiment [8] it was 2.87%.
As for `CN1CC(=O)N(c2ccsc2)CC12CCN(C(=O)c1ccccc1)C2` (stereo not given), the Percent Effect in experiment [1] was -4.65%; in experiment [2], 11.7%; in experiment [3], -6.87%; with Trypanosoma cruzi, -3.99%; in [4], 3.64%; in experiment [5], 12.6%. The Percent Effect in the experiment listed under Homo sapiens is -10.9%; in experiment [6], 5.79%; in [7], 7.69%; in experiment [8] it was 1.01%.
Regarding `CCc1cc(C(=O)N2CCCC2c2nc(C)c(F)c(O)n2)on1` (stereo not given), the Percent Effect in experiment [1] is 1.86%; in experiment [2], 17.3%; in experiment [3], -9.03%; with Trypanosoma cruzi, 0.197%; in [4] it was -3.54%; in [5], 16.1%. Moreover, the Percent Effect was 26.2% in the experiment listed under Homo sapiens, 3.17% in experiment [6], 10% in experiment [7] and -19.6% in experiment [8].
In the case of `CSc1ccc(Cl)c(C(=O)N2CCCC(CNS(C)(=O)=O)C2)c1` (stereo not given), the Percent Effect is 0.802% in experiment [1]; 26% in experiment [2]; -6.07% in experiment [3]; 1.12% in the experiment on Trypanosoma cruzi; -14.6% in [4]; 18.2% in experiment [5]. The Percent Effect in the experiment filed under Homo sapiens was 13%; in experiment [6] it was 1.96%; in [7] it was 28.2%; in experiment [8] it was -11.3%.
On to `Cc1cc(C(=O)NCc2ccc(N3CCCC(C(N)=O)C3)cc2)no1` (stereo not given), for which the Percent Effect in [1] is -3.67%; in experiment [2], 10.7%; in [3], 2.55%; with Trypanosoma cruzi, 3.01%; in [4] it was 4.88%; in [5], 11.1%. In addition, the Percent Effect in the experiment listed under Homo sapiens is 3.86%; in experiment [6], 2.63%; in [7] it was 5.13%; in experiment [8], -7.24%.
For the molecule `CC(C)N1CCCC2(CCN(C(=O)CCCn3ccnc3)C2)C1=O` (stereo not given), the Percent Effect is -6.84% in experiment [1]; 2.7% in experiment [2]; 0.678% in experiment [3]; -2.62% in the experiment with Trypanosoma cruzi; -1.75% in [4]; 13.4% in [5]. Also, the Percent Effect in the experiment filed under Homo sapiens was -5.32%; in experiment [6] it was 4.79%; in experiment [7] it was 12.2%; in experiment [8], -0.546%.
Consider `CCN(C(=O)c1ccc(-n2ncc(C#N)c2N)cc1)C1CCCC1`, for which the Percent Effect in experiment [1] is -1.54%; in [2], 15.6%; in [3], 1.83%; in the experiment on Trypanosoma cruzi, -0.187%; in experiment [4], -5.12%; in experiment [5], 6.67%. The Percent Effect was 3.59% in the experiment filed under Homo sapiens, -14.7% in [6], 16.5% in experiment [7] and -7.19% in experiment [8].
`O=C(NCC1COCc2c(-c3cccnc3)nnn2C1)c1cccs1` (stereo not given): the Percent Effect in experiment [1] was -1.54%; in experiment [2] it was 9.09%; in [3] it was -6.14%; in the experiment with Trypanosoma cruzi, -8.28%; in [4], -12.2%; in experiment [5], 13%. For the same molecule, the Percent Effect in the experiment filed under Homo sapiens is 4.75%; in experiment [6], 10%; in experiment [7], 10.3%; in [8] it was -4.23%.
In the case of `Cc1nc(-c2ccc(C(=O)O)cc2)cc(C2CCN(C(C)C)C2)n1` (stereo not given), the Percent Effect in experiment [1] is -2.82%; in [2] it was 12%; in experiment [3], -4.91%; in the experiment on Trypanosoma cruzi, -1.18%; in [4] it was 4.87%; in experiment [5], 10.7%. Also, the Percent Effect in the experiment listed under Homo sapiens was 8.94%; in experiment [6] it was 5.29%; in experiment [7] it was 15%; in experiment [8], -22.5%.
On to `COc1cccc(S(=O)(=O)N2CCC(O)(CN(C)C)C2)c1` (stereo not given), for which the Percent Effect was -2.81% in experiment [1]; 4% in [2]; -1.76% in experiment [3]; -3.35% in the experiment on Trypanosoma cruzi; 4.42% in [4]; 9.2% in [5]. Further, the Percent Effect was -4% in the experiment listed under Homo sapiens, 1.06% in experiment [6], 7.5% in [7] and -23.8% in experiment [8].
